Assay results taken from PubChem BioAssay (Tox21).
Several values for one entry are separate records, joined by “and”; a condition that tells them apart may be missing. Equal values may be shown once. The source holds several records for some structures; these can differ, active in one and inactive in another. Activity calls are given as the source filed them. A call without a number means that no potency is given here. Unless noted, the call rests on the fitted dose curve; in most records, active means well fitted curve in the direction sought with a large enough effect in the repeat runs; inconclusive means weak or mixed curves; inactive means no such curve, though single readings can be large; an effect the other way counts as inactive or inconclusive.

Key:
[1] = qHTS assay to identify small molecule antagonists of the thyroid receptor (TR) signaling pathway (AID 743065); further: nearly all actives have a fitted effect of over 55% in size; further: potency means the concentration at half of the fitted maximal effect
Summary of the method: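 GH3.TRE-Luc rat pituitary cells carrying two TR response elements driving luciferase were plated for 4 h, given compound plus 1 nM T3 (final), and incubated 23.5 h at 37 C. ONE-Glo luminescence measured reporter inhibition; CellTiter-Fluor fluorescence tracked cytotoxicity.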

[2] = tested on: thyroid hormone receptor (rat, GH3 cells); experiment: qHTS assay to identify small molecule agonists of the thyroid receptor (TR) signaling pathway (AID 743066; calls by dose curve)
[3] = target: Estrogen receptor (Homo sapiens) (UniProt P03372); experiment: qHTS assay to identify small molecule antagonists of the estrogen receptor alpha (ER-alpha) signaling pathway (AID 743069; active means well fitted curve in the direction sought with a large enough effect in the signal ratio in the repeat runs, not every such curve was filed as active; inconclusive means weak or mixed curves, or effect the other way; inactive means no such curve, though single readings can be large or run the other way; the % refers to the signal ratio; further: potency means the concentration at half of the fitted maximal effect)
Estrogen receptor (Homo sapiens), sequence (P03372 whole entry, looked up): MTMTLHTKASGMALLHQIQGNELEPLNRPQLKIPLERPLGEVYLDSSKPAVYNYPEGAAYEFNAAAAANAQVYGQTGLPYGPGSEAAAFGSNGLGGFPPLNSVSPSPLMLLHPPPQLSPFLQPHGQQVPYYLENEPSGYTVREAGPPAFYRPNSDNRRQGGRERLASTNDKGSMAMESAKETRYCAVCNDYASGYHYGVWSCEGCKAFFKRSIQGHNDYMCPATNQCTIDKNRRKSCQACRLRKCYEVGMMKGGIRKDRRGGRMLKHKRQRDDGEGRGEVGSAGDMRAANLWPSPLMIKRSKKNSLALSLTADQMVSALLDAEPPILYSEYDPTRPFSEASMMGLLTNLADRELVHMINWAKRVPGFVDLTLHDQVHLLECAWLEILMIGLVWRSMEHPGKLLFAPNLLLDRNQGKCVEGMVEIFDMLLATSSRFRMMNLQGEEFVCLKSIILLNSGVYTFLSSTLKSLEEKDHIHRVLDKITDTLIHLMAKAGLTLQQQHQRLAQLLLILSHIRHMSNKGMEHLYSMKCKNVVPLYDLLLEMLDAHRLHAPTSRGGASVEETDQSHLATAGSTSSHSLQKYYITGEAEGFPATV
Summary of the method: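 HEK293 cells stably carrying an ER-alpha-UAS-bla beta-lactamase reporter were pre-cultured overnight in 2% charcoal-stripped FBS medium. Test compounds in DMSO were added together with 17beta-estradiol for 18 hr at 37C. Read-out was fluorescence after 2 hr with LiveBLAzer B/G FRET substrate at room temperature.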

[4] = qHTS assay to identify small molecule antagonists of the estrogen receptor alpha (ER-alpha) signaling pathway - cell viability counter screen (AID 743074; calls by dose curve; further: nearly all actives have a fitted effect of over 45% in size)
[5] = target: Estrogen receptor (Homo sapiens) (UniProt P03372); experiment: qHTS assay to identify small molecule agonists of the estrogen receptor alpha (ER-alpha) signaling pathway (AID 743075; calls by dose curve; further: potency means the concentration at half of the fitted maximal effect)
[6] = target: Estrogen receptor (Homo sapiens) (UniProt P03372); experiment: qHTS assay to identify small molecule agonists of the estrogen receptor alpha (ER-alpha) signaling pathway using the BG1 cell line (AID 743079); further: nearly all actives have a fitted effect of over 20% in size; further: potency means the concentration at half of the fitted maximal effect
[7] = qHTS assay to identify small molecule antagonists of the estrogen receptor alpha (ER-alpha) signaling pathway using the BG1 cell line (AID 743080; calls by dose curve;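 further: BG1 cells stimulated with 17beta-estradiol alongside compound; nearly all actives have a fitted effect of over 25% in size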; further: potency means the concentration at half of the fitted maximal effect)
Summary of the method: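 Readout is ONE-Glo luminescence, taken 30 min at room temperature after reagent addition, preceded by a CellTiter-Fluor viability read; BG1-Luc-4E2 cells had received compound and 17beta-estradiol for 21.5 h at 37 C.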

[8] = qHTS assay to identify small molecule antagonists of the estrogen receptor alpha (ER-alpha) signaling pathway using the BG1 cell line - cell viability counter screen (AID 743081);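 further: compound given together with 17beta-estradiol as the ER stimulus; series mostly up to about 70 µM; nearly all actives have a fitted effect of over 45% in size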
Aromatase (Homo sapiens) = Aromatase (Homo sapiens) (UniProt P11511); experiment: qHTS assay to identify aromatase inhibitors (AID 743083); further: nearly all actives have a fitted effect of over 55% in size; further: potency means the concentration at half of the fitted maximal effect
Aromatase (Homo sapiens), sequence (P11511 whole entry, looked up): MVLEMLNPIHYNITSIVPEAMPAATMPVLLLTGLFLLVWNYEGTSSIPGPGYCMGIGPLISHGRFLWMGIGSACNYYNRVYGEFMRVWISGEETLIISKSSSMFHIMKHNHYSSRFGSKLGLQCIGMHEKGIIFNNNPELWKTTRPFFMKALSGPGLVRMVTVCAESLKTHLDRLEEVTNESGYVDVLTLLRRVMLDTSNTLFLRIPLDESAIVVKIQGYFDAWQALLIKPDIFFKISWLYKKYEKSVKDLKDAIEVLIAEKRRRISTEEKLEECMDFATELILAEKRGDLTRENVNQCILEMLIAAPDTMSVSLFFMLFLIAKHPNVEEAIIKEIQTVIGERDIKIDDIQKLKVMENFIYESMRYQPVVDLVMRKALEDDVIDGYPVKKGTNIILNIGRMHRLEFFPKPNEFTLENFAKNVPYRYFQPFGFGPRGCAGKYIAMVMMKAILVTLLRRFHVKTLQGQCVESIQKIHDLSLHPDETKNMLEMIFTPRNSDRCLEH

[9] = qHTS assay to identify aromatase inhibitors - cell viability counter screen (AID 743084);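 further: cells stimulated with testosterone during compound exposure; nearly all actives have a fitted effect of over 55% in size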
[10] = target: Aryl hydrocarbon receptor (Homo sapiens) (UniProt P35869); experiment: qHTS assay to identify small molecule that activate the aryl hydrocarbon receptor (AhR) signaling pathway (AID 743085);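 further: HG2L7.5c1 human HepG2 liver cells with stably integrated DRE-driven firefly reporter; series mostly up to about 70 µM; nearly all actives have a fitted effect of over 15% in size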
Aryl hydrocarbon receptor (Homo sapiens), sequence (P35869 whole entry, looked up): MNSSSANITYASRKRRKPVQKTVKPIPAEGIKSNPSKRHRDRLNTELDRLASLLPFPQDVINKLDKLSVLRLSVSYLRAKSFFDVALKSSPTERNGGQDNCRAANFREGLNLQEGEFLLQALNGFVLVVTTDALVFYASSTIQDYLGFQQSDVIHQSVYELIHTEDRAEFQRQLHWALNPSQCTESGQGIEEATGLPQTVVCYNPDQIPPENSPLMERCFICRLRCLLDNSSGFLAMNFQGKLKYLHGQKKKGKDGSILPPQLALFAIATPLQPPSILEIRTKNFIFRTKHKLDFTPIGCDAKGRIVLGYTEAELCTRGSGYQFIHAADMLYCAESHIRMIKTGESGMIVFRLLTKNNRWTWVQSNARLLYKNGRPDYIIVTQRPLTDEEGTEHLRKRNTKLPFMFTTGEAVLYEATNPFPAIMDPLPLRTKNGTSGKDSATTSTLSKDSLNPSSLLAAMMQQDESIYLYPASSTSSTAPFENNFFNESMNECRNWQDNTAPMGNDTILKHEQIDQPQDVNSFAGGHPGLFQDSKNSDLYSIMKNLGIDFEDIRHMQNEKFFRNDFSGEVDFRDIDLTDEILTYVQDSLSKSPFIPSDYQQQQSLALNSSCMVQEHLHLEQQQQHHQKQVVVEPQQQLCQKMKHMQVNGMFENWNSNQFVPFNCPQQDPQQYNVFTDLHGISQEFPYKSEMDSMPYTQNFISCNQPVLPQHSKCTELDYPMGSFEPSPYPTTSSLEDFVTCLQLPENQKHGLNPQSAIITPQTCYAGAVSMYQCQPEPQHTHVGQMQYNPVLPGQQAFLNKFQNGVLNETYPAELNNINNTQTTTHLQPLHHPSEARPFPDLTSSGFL
Summary of the method: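 Cell line HG2L7.5c1 (human hepatoma, 20× DRE-luc). Plated, 5 h 37C, compound/DMSO added, 24 h 37C. CellTiter-Fluor 30 min 37C → fluorescence; then ONE-Glo 30 min RT → luminescence.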

[11] = qHTS assay to identify small molecule that activate the aryl hydrocarbon receptor (AhR) signaling pathway - cell viability counter screen (AID 743086);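 further: HepG2 liver cells carrying the AhR DRE luciferase reporter; series mostly up to about 70 µM; nearly all actives have a fitted effect of over 45% in size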
Summary of the method: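 HepG2-AhR-luc (HG2L7.5c1) cells, 4000/well, were preincubated 5 h at 37C, exposed to compound in qHTS format for 24 hr at 37C, then given CellTiter-Fluor for 30 min; viability was read as fluorescence in the reporter wells.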

[12] = target: Peroxisome proliferator-activated receptor gamma (Homo sapiens) (UniProt P37231); experiment: qHTS assay to identify small molecule agonists of the peroxisome proliferator-activated receptor gamma (PPARg) signaling pathway (AID 743094; active means well fitted activation curve with a large enough effect in the signal ratio in the repeat runs, not every such curve was filed as active; inconclusive means weak or mixed curves, or effect the other way; inactive means no such curve, though single readings can be large or run the other way; the % refers to the signal ratio)
Peroxisome proliferator-activated receptor gamma (Homo sapiens), sequence (P37231 whole entry, looked up): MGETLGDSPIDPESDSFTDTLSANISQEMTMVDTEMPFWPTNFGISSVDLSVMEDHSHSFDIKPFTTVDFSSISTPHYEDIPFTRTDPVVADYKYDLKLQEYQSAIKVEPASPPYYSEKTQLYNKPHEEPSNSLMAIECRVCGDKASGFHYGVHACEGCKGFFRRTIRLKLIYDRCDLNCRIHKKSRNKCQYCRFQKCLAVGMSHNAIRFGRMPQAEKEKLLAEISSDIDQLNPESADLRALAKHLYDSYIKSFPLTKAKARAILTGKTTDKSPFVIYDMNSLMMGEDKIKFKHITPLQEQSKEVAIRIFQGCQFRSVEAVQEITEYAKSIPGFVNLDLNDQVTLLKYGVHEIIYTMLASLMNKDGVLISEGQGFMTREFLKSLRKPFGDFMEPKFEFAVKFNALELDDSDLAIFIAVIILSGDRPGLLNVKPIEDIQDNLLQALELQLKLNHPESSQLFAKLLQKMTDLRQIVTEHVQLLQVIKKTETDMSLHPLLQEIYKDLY
Summary of the method: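 Quantitative HTS agonist mode: stable HEK293H line with UAS-beta-lactamase reporter under PPARg control, 17 h compound exposure at 37C, fluorescence after 1 h FRET substrate loading at room temperature.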

[13] = qHTS assay to identify small molecule antagonists of the peroxisome proliferator-activated receptor gamma (PPARg) signaling pathway - cell viability counter screen (AID 743194); conditions: Potency: co-treated with 50 nM rosiglitazone; further: nearly all actives have a fitted effect of over 55% in size
Summary of the method: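 PPARg-UAS-bla HEK293H cells were plated, rested 5 h at 37 C, then treated with compounds plus rosiglitazone (50 nM final) for 17 h at 37 C; viability was then read by CellTiter-Glo luminescence after 30 min at room temperature.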

[14] = qHTS assay for small molecule agonists of the antioxidant response element (ARE) signaling pathway - cell viability counter screen (AID 743203; calls by dose curve; further: nearly all actives have a fitted effect of over 55% in size)
Summary of the method: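 Seeded at 2,000 cells/well, ARE-bla HepG2 cells were incubated 5 hrs before compound addition. After 16 hrs of treatment at 37C with 5% CO2, CellTiter-Glo reagent was added and luminescence read 30 min later.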

[15] = qHTS assay for small molecule activators of the heat shock response signaling pathway (AID 743210; active means well fitted activation curve with a large enough effect in the signal ratio in the repeat runs, with a control signal flat, not every such curve was filed as active; inconclusive means weak or mixed curves; the % refers to the signal ratio; further: series mostly up to about 63 µM)
Summary of the method: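 HSE-bla HeLa cells (beta-lactamase reporter under heat shock response elements) were exposed to compounds for 5 h at 37 C, then loaded with LiveBLAzer B/G FRET substrate for 2.5 h at room temperature before fluorescence reading.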

[16] = qHTS assay to identify small molecule agonists of the peroxisome proliferator-activated receptor delta (PPARd) signaling pathway - cell viability counter screen (AID 743211); further: nearly all actives have a fitted effect of over 55% in size
Summary of the method: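 HEK293H PPARd-bla, 3000 cells/well; 5 h preincubation 37C/5% CO2; cpd in DMSO, 17 h 37C; B/G FRET substrate 2 h RT; CellTiter-Glo 30 min RT, luminescence.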

[17] = target: Peroxisome proliferator-activated receptor gamma (Homo sapiens) (UniProt P37231); experiment: qHTS assay to identify small molecule antagonists of the peroxisome proliferator-activated receptor gamma (PPARg) signaling pathway (AID 743191; calls by dose curve; further: series mostly up to about 63 µM; nearly all actives have a fitted effect of over 30% in size)
Summary of the method: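 GeneBLAzer PPARg UAS-bla HEK293H cells carrying a UAS-driven beta-lactamase reporter were plated at 3000 cells/well, preincubated 5 h at 37C, then given compound for 17 h at 37C; LiveBLAzer B/G FRET substrate was read after 1 h at room temperature.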

[18] = qHTS assay for small molecule activators of the heat shock response signaling pathway - cell viability counter screen (AID 743209); further: nearly all actives have a fitted effect of over 50% in size
Summary of the method: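 First, HSE-bla HeLa cells were seeded at 1500 cells/well and kept overnight at 37 C. Next, compounds were pinned in and incubated 5 h. After the FRET substrate step, CellTiter-Glo was added and luminescence read 30 min later.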

[19] = qHTS assay for small molecule agonists of the antioxidant response element (ARE) signaling pathway (AID 743202; active means well fitted activation curve with a large enough effect in the signal ratio in the repeat runs, not every such curve was filed as active; inconclusive means weak or mixed curves, or effect the other way; inactive means no such curve, though single readings can be large or run the other way; the % refers to the signal ratio; further: potency means the concentration at half of the fitted maximal effect)
Summary of the method: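 Read-out: LiveBLAzer B/G FRET substrate fluorescence after 2 h at room temperature, following 16 h compound treatment at 37 C of HepG2 cells carrying an ARE-driven beta-lactamase reporter.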

SMILES	Potency [1]	Potency [2]	Potency [3]	Potency [4]	Potency [5]	Potency [6]	Potency [7]	Potency [8]	Potency (Aromatase (Homo sapiens))	Potency [9]	Potency [10]	Potency [11]	Potency [12]	Potency [13]	Potency [14]	outcome [15]	Potency [16]	Potency [17]	Potency [18]	Potency [19]
C[C@H]1CNCCc2ccc(Cl)cc21	inactive	inactive	inactive	inactive	inactive	inactive	inactive	inactive	inactive	inactive	inactive	inactive	inactive	inactive	inactive	inactive	inactive	–	–	–
COC(=O)C(C)N(C(=O)Cc1ccccc1)c1c(C)cccc1C (configuration not stated)	61.1 µM (active)	inactive	inactive	inactive	inactive	inactive	inactive	inactive	inactive	inactive	inactive	inactive	inactive	inactive	inactive	inactive	inactive	inactive	inactive	–
BrCCCCBr	inactive	inactive	inactive	inactive	inactive	inactive	inactive	inactive	inactive	inactive	inactive	inactive	inactive	inactive	inactive	inactive	inactive	–	inactive	–
ClCC(Br)CBr (configuration not stated)	inactive	inactive	inactive	inactive	inactive	inactive	inactive	inactive	inactive	inactive	inactive	inactive	inactive	inactive	inactive	inactive	inactive	inactive	inactive	inactive
O=C(CBr)c1ccccc1	inactive	inactive	inactive	inactive	inactive	54.8 µM (active)	inactive	inactive	inactive	inactive	inactive	inactive	inactive	inactive	inactive	–	inactive	inactive	–	–
COc1cc(Cl)c(OC)cc1Cl	inactive	inactive	inactive	inactive	inactive	inactive	inactive	inactive	inactive	inactive	inactive	inactive	inactive	inactive	inactive	inactive	inactive	inactive	inactive	–
COC(=O)c1cncn1C(C)c1ccccc1 (configuration not stated)	inactive	inactive	inactive	inactive	inactive	inactive	inactive	inactive	inactive	inactive	inactive	inactive	inactive	inactive	inactive	inactive	inactive	inactive	inactive	inactive
COC(N)=O	inactive	inactive	inactive	inactive	inactive	inactive	inactive	inactive	inactive	inactive	inactive	inactive	inactive	inactive	inactive	inactive	inactive	inactive	inactive	–
C=CCC1([C@H](C)CCC)C(=O)NC(=O)NC1=O	inactive	inactive	inactive	inactive	inactive	inactive	inactive	inactive	inactive	inactive	inactive	inactive	inactive	inactive	inactive	inactive	inactive	inactive	inactive	–
NC(=O)CI	inactive	inactive	inactive	inactive	inactive	inactive	inactive	inactive	inactive	inactive	inactive	inactive	inactive	inactive	inactive	inactive	inactive	inactive	inactive	inactive
Cn1cc[n+](C)c1 (tested in a mixture with another compound)	inactive	inactive	inactive	inactive	inactive	inactive	inactive	inactive	inactive	inactive	inactive	inactive	inactive	inactive	inactive	inactive	inactive	inactive	inactive	inactive
C=CCOC(C)=O	inactive	inactive	inactive	inactive	inactive	inactive	inactive	inactive	inactive	inactive	inactive	inactive	inactive	inactive	inactive	inactive	inactive	–	inactive	inactive
CNC(C)Cc1ccccc1OC (configuration not stated)	inactive	inactive	inactive	inactive	inactive	inactive	inactive	inactive	inactive	inactive	inactive	inactive	inactive	inactive	inactive	inactive	inactive	–	inactive	inactive
O=C(O)COc1ccc(Cl)cc1	inactive	inactive	inactive	inactive	inactive	inactive	inactive	inactive	inactive	inactive	inactive	inactive	inactive	inactive	inactive	inactive	inactive	–	–	–
COCC(C)N(C(=O)CCl)c1c(C)csc1C (configuration not stated)	inactive	inactive	inactive and 30.9 µM [inconclusive] (active)	inactive	inactive	inactive	inactive	inactive	inactive and 34.4 µM (active)	inactive	inactive	inactive	inactive	inactive	–	inactive	inactive	–	–	4.33 µM (active)
Cc1ccc2ccccc2c1	inactive	inactive	inactive	inactive	inactive	inactive	inactive	inactive	inactive	inactive	inactive	inactive	inactive	inactive	inactive	inactive	inactive	–	–	–

SMILES	Potency [1]	Potency [2]	Potency [3]	Potency [4]	Potency [5]	Potency [6]	Potency [7]	Potency [8]	Potency (Aromatase (Homo sapiens))	Potency [9]	Potency [10]	Potency [11]	Potency [12]	Potency [13]	Potency [14]	outcome [15]	Potency [16]	Potency [17]	Potency [18]	Potency [19]
C=CCCl	inactive	inactive	inactive	inactive	57.6 µM [activator] (active)	32.1 µM (active)	inactive	inactive	inactive	inactive	inactive	inactive	inactive	inactive	inactive	inactive	inactive	inactive	–	inactive
CCOC(=O)C(Cl)C(C)=O (configuration not stated)	inactive	inactive	inactive	inactive	inactive	inactive	inactive	inactive	inactive	inactive	inactive	inactive	inactive	inactive	inactive	inactive	inactive	–	inactive	inactive
Brc1ccccc1	inactive	inactive	inactive	inactive	inactive	inactive	inactive	inactive	inactive	inactive	inactive	inactive	inactive	inactive	inactive	inactive	inactive	inactive	inactive	inactive
CS/C(C)=N/OC(=O)N(C)SN(C)C(=O)O/N=C(\C)SC	27.3 µM (active)	inactive	inactive	inactive	inactive	inactive	inactive	inactive	inactive	inactive	inactive	inactive	inactive	inactive	inactive	–	inactive	–	–	inactive
N#CCc1ccccc1	inactive	inactive	inactive	inactive	inactive	inactive	inactive	inactive	inactive	inactive	inactive	inactive	inactive	inactive	inactive	–	inactive	inactive	–	–
ClC=C(Cl)Cl	inactive	inactive	inactive	inactive	inactive	inactive	inactive	inactive	inactive	inactive	inactive	inactive	inactive	inactive	inactive	inactive	inactive	inactive	inactive	inactive
CCN(C)N=O	inactive	inactive	inactive	inactive	inactive	inactive	inactive	inactive	inactive	inactive	inactive	inactive	inactive	inactive	inactive	inactive	inactive	inactive	inactive	–
Clc1ccc(C(OCCN2CCCCC2)c2ccccc2)cc1 (configuration not stated)	11.4 µM (active)	inactive	inactive	inactive	inactive	inactive	inactive	inactive	inactive	inactive	inactive	inactive	inactive	inactive	–	inactive	–	inactive	–	–
CCOP(=S)(OCC)SCSCC	inactive	inactive	inactive	inactive	inactive	30.6 µM (active)	inactive	inactive	inactive	inactive	inactive	inactive	inactive	inactive	inactive	inactive	inactive	–	inactive	inactive
O=NN1CCCCCC1	inactive	inactive	inactive	inactive	inactive	inactive	inactive	inactive	inactive	inactive	inactive	inactive	inactive	inactive	inactive	inactive	inactive	–	inactive	inactive
CC(=O)NC1CCSC1=O (configuration not stated)	inactive	inactive	inactive	inactive	inactive	inactive	inactive	inactive	inactive	inactive	inactive	inactive	inactive	–	inactive	inactive	inactive	inactive	inactive	inactive
CCOP(=O)(OCC)O/C(=C/Cl)c1ccc(Cl)cc1Cl	29.8 µM (active) and 61.1 µM (active)	inactive	21.9 µM [inconclusive] (active)	inactive	inactive	inactive	54.5 µM (active)	inactive	27.3 µM (active)	inactive	inactive	inactive	inactive	inactive	inactive	inactive	inactive	–	inactive	–
CC(=O)[C@H]1CC[C@H]2[C@@H]3CC[C@H]4C[C@](C)(O)CC[C@]4(C)[C@H]3CC[C@]12C	inactive	inactive	inactive	inactive	inactive	inactive	inactive	inactive	inactive	inactive	inactive	inactive	inactive	inactive	inactive	inactive	inactive	–	–	–
Brc1ccc(Oc2ccccc2)cc1	inactive	inactive	inactive	inactive	inactive	inactive	inactive	inactive	inactive	inactive	inactive	inactive	inactive	inactive	inactive	inactive	inactive	–	–	inactive
CC(=O)CCC(C)=O	inactive	inactive	inactive	inactive	inactive	inactive	inactive	inactive	inactive	inactive	inactive	inactive	inactive	inactive	inactive	inactive	inactive	–	–	inactive
